Source: PubChem (several laboratories)
Rows were chosen to be rich in hits. Some 2.5% of all compounds tested hit in one or more screens of this group.
CHT allo act – CHT positive allosteric modulators, primary screen, cell-based, membrane potential dye, choline EC20 | AID 488977, 2010 | B-score at 10 µM | hit rate 0.49% among 310,000 | CHT-expressing cells; hits give high values; LV-AA mutant CHT in HEK293 cells | High affinity choline transporter 1 (Homo sapiens), Q9GZV3;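 active = initial fluorescence not abnormally high and integrated response B-score, plate-corrected, over 3 SD above library mean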
PKA-R2B activ – activators of PKA-R2B holoenzyme, primary screen, biochemical, fluorescence polarization, Cy5-IP20, human | hit rate 0.079% among 340,000 | PKA-R2B holoenzyme dissociation; R2B truncated from residue 108, S112A mutant; 0% DMSO only, 100% 113 µM cGMP | cAMP-dependent protein kinase catalytic subunit beta (Homo sapiens) + cAMP-dependent … | activation, % at 11.4 µM | AID 504700, 2011;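 active = activation above a cutoff set at the mean over all compounds plus 3 SD, cut at about 18% in these data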;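 note: higher means more holoenzyme dissociation and a rise in polarization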
TMEM16A inh – TMEM16A chloride channel inhibitors, primary screen, cell-based, HTS; AID 588511, 2011; Anoctamin-1 (Mus musculus), Q8BHY3; normalized B-score (activity score, 25-100; higher = stronger inhibition) at 10 µM; HEK293 TMEM16A/YFP iodide influx fluorescence, ionomycin; hit rate 1.2% among 310,000;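 active = ratio plate-corrected score three or more library SD toward inhibition, starting fluorescence score within five deviations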;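 note: score derived from kinetic fluorescence span divided by baseline fluorescence per well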
Target sequence (Q8BHY3 whole entry, looked up): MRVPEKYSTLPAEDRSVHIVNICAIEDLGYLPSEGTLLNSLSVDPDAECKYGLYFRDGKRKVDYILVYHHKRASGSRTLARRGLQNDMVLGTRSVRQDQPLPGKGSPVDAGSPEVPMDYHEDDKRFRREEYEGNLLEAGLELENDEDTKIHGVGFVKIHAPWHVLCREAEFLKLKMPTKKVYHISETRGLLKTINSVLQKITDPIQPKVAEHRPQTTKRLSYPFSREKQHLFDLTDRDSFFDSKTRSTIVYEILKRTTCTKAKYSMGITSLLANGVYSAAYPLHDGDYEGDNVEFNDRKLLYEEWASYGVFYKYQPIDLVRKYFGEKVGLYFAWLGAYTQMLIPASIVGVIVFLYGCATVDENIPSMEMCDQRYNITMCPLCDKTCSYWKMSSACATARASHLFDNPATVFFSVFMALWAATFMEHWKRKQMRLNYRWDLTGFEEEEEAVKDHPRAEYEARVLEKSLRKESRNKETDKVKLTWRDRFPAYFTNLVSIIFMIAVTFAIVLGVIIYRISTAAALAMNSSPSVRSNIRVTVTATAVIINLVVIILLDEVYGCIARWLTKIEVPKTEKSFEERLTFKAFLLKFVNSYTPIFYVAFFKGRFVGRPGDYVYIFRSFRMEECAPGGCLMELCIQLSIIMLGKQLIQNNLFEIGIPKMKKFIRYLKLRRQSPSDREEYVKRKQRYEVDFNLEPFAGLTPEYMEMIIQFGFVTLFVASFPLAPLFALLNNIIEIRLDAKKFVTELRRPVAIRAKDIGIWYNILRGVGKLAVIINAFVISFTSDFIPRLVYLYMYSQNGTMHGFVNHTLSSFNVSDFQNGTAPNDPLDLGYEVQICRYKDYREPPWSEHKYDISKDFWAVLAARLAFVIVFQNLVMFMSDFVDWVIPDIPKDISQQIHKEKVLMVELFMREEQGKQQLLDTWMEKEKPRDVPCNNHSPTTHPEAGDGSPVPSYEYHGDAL
CHT inh – inhibitors of human choline transporter CHT. AID 488975, 2010. hit rate 0.86% among 310,000. B-score at 10 µM. High affinity choline transporter 1 (Homo sapiens), Q9GZV3. CHT-expressing cells, membrane potential dye, choline response; hits give low values;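 active = B-score over 3 SD under the library average, and starting fluorescence ratio not unusually high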;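 note: choline stimulus applied at its EC90 after an EC20 pre-addition; B-score computed on integrated fluorescence ratio after choline addition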
PKA-R1A activ – activators of PKA-R1A holoenzyme, primary screen, biochemical, fluorescence polarization, Cy5-IP20, bovine R1A, mouse PKAc | activation, % at 11.4 µM | hit rate 0.083% among 340,000 | PKA-R1A dissociation; scaled: DMSO 0%, 113 µM cGMP 100% | AID 504707, 2011 | cAMP-dependent protein kinase type I-alpha regulatory subunit (Bos taurus) + …;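 active = percent activation above the mean of all tested compounds plus 3 SD, cut at about 19% in these data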;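 note: higher means more PKAc released from R1A so a rise in polarization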
TMEM16A act – TMEM16A chloride channel activators or potentiators, primary screen, cell-based, HTS; HEK293 TMEM16A/YFP-H148Q/I152L, iodide quench fluorescence; hits give low values; B-score at 10 µM; hit rate 0.3% among 340,000; Anoctamin-1 (Mus musculus), Q8BHY3;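 active = fluorescence-ratio B-score plate-corrected deviation score at least 3 library SD below zero, with starting fluorescence score within 5 deviations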;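 note: channel opened by trigger with iodide after compound preincubation; score built on the fluorescence ratio of max minus min over baseline; more negative score means more quench and so TMEM16A activation or potentiation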
CHT activ conf – CHT activators, confirmation, cell-based, membrane potential dye, duplicate; shares compounds with CHT allo act; CHT-expressing cells, membrane potential dye fluorescence (FDSS); % of choline EC20–EC90 response window; HEK293 expressing CHT LV-AA mutant; choline added at its EC20; activation, % at 10 µM; hit rate 91% among 2,500; AID 504833, 2011;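 active = primary screen active, with duplicate mean activation above negative control mean plus 3 SD, cut at about 11% in these data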
HEK293 MP dye – membrane potential response in parental HEK293 cells, counter-screen for CHT activator project, cell-based, membrane potential dye; shares compounds with CHT allo act; AID 623908, 2012; ratio readout change at 10 µM, hits read low; membrane potential dye fluorescence (FDSS); measured after EC20 choline addition; hit rate 62% among 2,500;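 active = duplicate-averaged ratio beyond 3 SD from buffer wells, up or down, though filed actives are nearly all decreases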
* hit, by the source's call; i = inactive; . = not tested or not shown.

SMILES	CHT allo act	PKA-R2B activ	TMEM16A inh	CHT inh	PKA-R1A activ	TMEM16A act	CHT activ conf	HEK293 MP dye
COc1ccc(S(=O)(=O)NCC(c2cccs2)N2CCc3ccccc3C2)cc1 (configuration not stated)	i	-13.7	i	i	-15.2	i	.	.
Cc1ccc(Nc2cc(C)nc(-c3ccccc3)n2)cc1	i	2.2	i	i	-9.5	i	.	.
CCCC1=[N+](CC)CCn2c(C)ccc21	i	-9.2	i	i	3.5	i	.	.
CC1CCCCN1c1ncnc2ccccc12 (configuration not stated)	i	-4.9	i	i	-5.1	i	.	.
CN(C)c1oc(-c2ccc(Cl)cc2)nc1S(=O)(=O)c1ccccc1	i	-12.6	i	i	7.1	i	.	.
COc1cccc(C2C(C#N)=C(N)OC(C(C)(C)C)=C2C#N)c1 (configuration not stated)	i	-10.2	i	i	-2.0	i	.	.
O=C(COC(=O)c1cc[n+]([O-])cc1)Nc1cc([N+](=O)[O-])ccc1Cl	i	5.8	i	i	-7.0	i	39.6*	-50.3*
Cc1ccnc(N/N=C/c2ccccc2)n1	i	-9.9	i	i	-22.5	i	.	.
Cc1cc(=O)n2nc(-c3ccc(C(F)(F)F)cc3)sc2n1	6.83*	1.3	i	i	2.6	i	42.3*	-34.6*
CSCCC(NC(=O)c1ccccc1Cl)C(=O)Nc1ccncc1 (configuration not stated)	.	-7.2	.	.	1.4	i	.	.
CSCCC(C)N1CCC(Oc2ccc(C(=O)N3CCCC3)cc2)CC1 (configuration not stated)	i	1.4	i	i	-3.4	i	.	.
CN(C)CCN(Cc1ccccc1)S(=O)(=O)c1ccc2c(c1)n(C)c(=O)c(=O)n2C	12.1*	-11.1	i	i	-19.8	i	73.9*	-81.2*
COc1cccc(C(=O)NCCS(=O)(=O)NC2CCCC2)c1	i	-15.6	i	i	-0.1	i	.	.
N#CC1(NC(=O)CSc2n[nH]c(-c3ccccc3)n2)CCCCC1	i	1.3	i	i	-1.6	i	.	.
CCCCn1c(CN(C)Cc2ccccc2)nc2c1c(=O)n(C)c(=O)n2C	6.59*	-4.3	i	i	-1.8	i	0.2	i
CCn1c(C(=O)NCCCc2ccccc2)cc2sccc21	6.56*	-3.4	i	i	-4.0	i	25.1*	i
CCCCCc1c2c(cc(O)c1C(=O)O)OC(=O)c1cc(C(=O)CCCC)c(OC)cc1O2	.	-9.3	.	.	-9.4	i	.	.
Cc1ccc(N=C(NOCc2ccc(Cl)cc2Cl)c2nonc2N)c(C)c1	8.79*	-6.8	i	i	-11.3	i	28.3*	i
CCOC(=O)c1c[nH]c2nc(C)ccc2c1=O	10.2*	-4.1	i	i	-1.0	i	62.7*	-62.5*
Cc1cc(C)c(S(=O)(=O)NCC(c2cccnc2)N2CCN(Cc3ccccc3)CC2)c(C)c1 (configuration not stated)	i	0.2	i	i	-13.9	i	.	.
COc1cc2ncc(C(=O)c3ccccc3)c(N3CCN(Cc4ccccc4)CC3)c2cc1OC	i	-5.8	i	i	5.6	i	.	.
COC(=O)c1ccc2nc(Nc3nc4ccc(F)cc4s3)sc2c1	i	-8.6	i	i	-3.9	i	.	.
O=c1c2cnn(-c3ccccc3)c2nc(-c2cccs2)n1-c1ccc(Br)cc1	i	-0.9	i	i	-13.1	i	13.6*	i
N#CC1=C(Nc2ccccc2)SC=C(c2ccc(Cl)c(Cl)c2)N=C1N1CCOCC1	i	4.1	i	i	-3.2	i	40.4*	i
Cc1cc(C)nc(NC(N)=NCCc2c[nH]c3ccccc23)n1	8.58*	-9.4	i	i	-1.1	i	60.0*	-60.8*
SMILES	CHT allo act	PKA-R2B activ	TMEM16A inh	CHT inh	PKA-R1A activ	TMEM16A act	CHT activ conf	HEK293 MP dye
CCOC(=O)C[n+]1ccc2c([nH]c3ccccc32)c1C	i	-3.1	i	i	-5.8	i	49.5*	-40.6*
N=c1c2c3c(sc2nc2n1CCC2)CCCC3	i	-0.2	i	i	-3.3	i	47.8*	-40*
CC(=O)Nc1ccc(/C=C2\CCc3ccccc3C2=O)cc1	i	4.1	i	i	-1.9	i	.	.
CCCc1cc(=O)oc2c3c(cc(OCC(=O)NCC4CCC(C(=O)O)CC4)c12)OC(C)(C)CC3 (configuration not stated)	i	-15.3	i	i	-5.3	i	6.7	i
Cc1oc(C(C)(C)C)cc1C(=O)Nc1cccc(/C=C\C(=O)O)c1	i	-11.0	i	i	-9.4	i	.	.
O=C(CSc1ccc2nnc(-c3cccnc3)n2n1)NCC1CCCO1 (configuration not stated)	i	1.7	i	i	0.8	i	11.2*	i
CC(C)c1ccc(NC(=O)CSc2nnc(-c3ccccn3)n2C)cc1	i	-5.3	i	i	0.2	i	.	.
c1cc(N2CCCCC2)nc(N2CCCCC2)n1	.	1.3	.	.	2.1	i	.	.
COc1cccc(NC(=O)c2cccc(C(=O)Nc3cccc(OC)c3)c2)c1	i	-0.8	i	i	-9.2	i	.	.
CCCn1c(=O)c2ccccc2n2c(SCCNCCO)nnc12	9.1*	-1.2	i	i	-7.2	i	57.3*	-51.5*
CCOC(=O)c1[nH]c(=O)[nH]c1CNc1ccccc1C#N	i	12.7	i	i	13.4	i	.	.
O=C(O)C(Cc1ccccc1)n1c(=S)[nH]c2ccccc2c1=O (configuration not stated)	i	-9.0	i	i	13.3	i	.	.
N=c1c(C(=O)NC2CCCC2)cc2c(=O)n3ccccc3nc2n1C1CCCCC1	i	5.6	i	i	-0.6	i	47.9*	-35.4*
